# In the supplement of paper PMC9694430:
# Where a name gives a salt, the structure may show the parent alone.
# What was measured:
# Assay in all cases: thermal shift delta Tm vs DMSO control; higher = stronger stabilization (binding)
# Details in all cases: 12.5 µM; protein concentration 2 µM
# LOC_OS01G01410-cb001 = system: LOC_OS01G01410-cb001
# Procedure, shortened: (§1)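 Heating from 25°C to 95°C at 0.05°C/s, fluorescence was recorded for 19.5 μl wells of 2 μM E. coli-expressed, purified rice kinase domain in 100 mM potassium phosphate pH 7.5, 150 mM NaCl, 10% glycerol and 5 × SYPRO Orange with compound in DMSO. Boltzmann fits gave melting temperatures for this differential scanning fluorimetry assay. The shift reported is the mean of three replicates against the DMSO-only protein.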
# LOC_OS01G02750-cb003 = system: LOC_OS01G02750-cb003
# Procedure, shortened: as §1
# LOC_OS01G10900-cb004 = system: LOC_OS01G10900-cb004
# Procedure, shortened: as §1
# LOC_OS01G13800-cb001 = system: LOC_OS01G13800-cb001
# Procedure, shortened: as §1
# LOC_OS01G14860-cb001 = system: LOC_OS01G14860-cb001
# Procedure, shortened: as §1
# LOC_OS01G21960-cb002 = system: LOC_OS01G21960-cb002
# Procedure, shortened: as §1
# LOC_OS01G39600-cb002 = system: LOC_OS01G39600-cb002
# Procedure, shortened: as §1
# LOC_OS01G48390-cb002 = system: LOC_OS01G48390-cb002
# Procedure, shortened: as §1
# LOC_OS01G51400-cb002 = system: LOC_OS01G51400-cb002
# Procedure, shortened: as §1
# LOC_OS01G52050-cb004 = system: T1, LOC_OS01G52050-cb004
# T1 sequence (whole entry): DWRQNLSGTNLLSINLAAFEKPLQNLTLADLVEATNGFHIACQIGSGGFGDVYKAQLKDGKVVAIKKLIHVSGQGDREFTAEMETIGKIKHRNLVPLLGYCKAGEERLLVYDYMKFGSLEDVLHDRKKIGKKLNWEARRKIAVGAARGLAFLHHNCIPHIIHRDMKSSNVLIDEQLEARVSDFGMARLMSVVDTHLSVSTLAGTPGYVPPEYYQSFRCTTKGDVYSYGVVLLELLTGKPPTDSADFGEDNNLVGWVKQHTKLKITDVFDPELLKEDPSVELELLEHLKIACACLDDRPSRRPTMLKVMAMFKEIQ
# Procedure, shortened: as §1
# LOC_OS01G57100-cb003 = system: LOC_OS01G57100-cb003
# Procedure, shortened: as §1
# LOC_OS01G60330-cb001 = system: LOC_OS01G60330-cb001
# Procedure, shortened: as §1
# LOC_OS01G60700-cb002 = system: LOC_OS01G60700-cb002
# Procedure, shortened: as §1
# LOC_OS01G63280-cb003 = system: LOC_OS01G63280-cb003
# Procedure, shortened: as §1
# LOC_OS01G67340-cb003 = system: LOC_OS01G67340-cb003
# Procedure, shortened: as §1
# LOC_OS01G70970-cb002 = system: LOC_OS01G70970-cb002
# Procedure, shortened: as §1
# LOC_OS02G07810-cb001 = system: LOC_OS02G07810-cb001
# Procedure, shortened: as §1
# LOC_OS02G08530-cb003 = system: LOC_OS02G08530-cb003
# Procedure, shortened: as §1
# LOC_OS02G14120-cb001 = system: LOC_OS02G14120-cb001
# Procedure, shortened: as §1
# LOC_OS02G17970-cb001 = system: LOC_OS02G17970-cb001
# Procedure, shortened: as §1
# 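Note: purified Escherichia coli-expressed rice kinase domain construct.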
SMILES,thermal shift delta Tm (LOC_OS01G01410-cb001) [°C],thermal shift delta Tm (LOC_OS01G02750-cb003) [°C],thermal shift delta Tm (LOC_OS01G10900-cb004) [°C],thermal shift delta Tm (LOC_OS01G13800-cb001) [°C],thermal shift delta Tm (LOC_OS01G14860-cb001) [°C],thermal shift delta Tm (LOC_OS01G21960-cb002) [°C],thermal shift delta Tm (LOC_OS01G39600-cb002) [°C],thermal shift delta Tm (LOC_OS01G48390-cb002) [°C],thermal shift delta Tm (LOC_OS01G51400-cb002) [°C],thermal shift delta Tm (LOC_OS01G52050-cb004) [°C],thermal shift delta Tm (LOC_OS01G57100-cb003) [°C],thermal shift delta Tm (LOC_OS01G60330-cb001) [°C],thermal shift delta Tm (LOC_OS01G60700-cb002) [°C],thermal shift delta Tm (LOC_OS01G63280-cb003) [°C],thermal shift delta Tm (LOC_OS01G67340-cb003) [°C],thermal shift delta Tm (LOC_OS01G70970-cb002) [°C],thermal shift delta Tm (LOC_OS02G07810-cb001) [°C],thermal shift delta Tm (LOC_OS02G08530-cb003) [°C],thermal shift delta Tm (LOC_OS02G14120-cb001) [°C],thermal shift delta Tm (LOC_OS02G17970-cb001) [°C]
CCN(CC)CCNC(=O)c1c(C)[nH]c(/C=C2\C(=O)Nc3ccc(F)cc32)c1C [Sunitinib],3.95,1.72,0.25,-0.3,1.43,2.21,2.9,1.72,0.22,7.91,-0.24,9.23,0.91,0.49,4.15,6.85,0.37,4.95,7.49,0.22
COc1cc(Nc2ncc(F)c(Nc3ccc4c(n3)N(COP(=O)(O)O)C(=O)C(C)(C)O4)n2)cc(OC)c1OC [R788 (Fostamatinib) Disodium],0.8,1.55,0.2,0.19,1.64,1.94,5.17,0.57,0.49,1.51,1.79,1.17,1.17,1.12,0.57,1.43,0.47,0.82,5.05,1.55
Oc1cc(CNC(=S)/C=C/c2cc(O)c(O)c(Br)c2)cc(O)c1O,4.72,1.04,-0.23,4.09,2.93,5.85,0.87,0.74,1.58,1.78,7.83,17.7,-0.76,20,0.53,0.97,4.09,-1.06,-0.83,7.15
N#Cc1cccc(-c2c[nH]c3ncnc(N4CCOCC4)c23)c1,0.72,2.58,0.72,0.32,1.47,1,1.94,0.73,0.58,1.08,1.38,0.98,0.99,4.38,1.62,0.07,0.61,2.7,3.85,0.73
CC(C)NC[C@@H](C(=O)N1CCN(c2ncnc3c2[C@H](C)C[C@H]3O)CC1)c1ccc(Cl)cc1 [Ipatasertib (GDC-0068)],0.15,0.42,0.03,0.07,0.06,0.43,0.77,-0.11,0.32,0.26,0.44,0.84,1.12,0.25,0.25,0.4,0.82,0.31,-0.01,0.06
"C=CC(=O)Nc1cccc(Nc2nc(Nc3ccc(N4CCN(C(C)=O)CC4)cc3OC)ncc2C(F)(F)F)c1 [Rociletinib (CO-1686, AVL-301)]",1.11,-0.18,-0.01,-0.38,0.68,0.5,-0.84,1.8,0.49,0.58,3.39,1.53,1.63,-0.27,0.52,1.38,1,5.28,1.71,0.49
COc1cc2nccc(Oc3ccc(NC(=O)C4(C(=O)Nc5ccc(F)cc5)CC4)cc3)c2cc1OC,1.63,0.81,0.73,0.78,1.07,0.93,1.5,6.38,0.3,2.44,1.05,2.17,1.12,1.29,0.96,1.37,1.4,1.21,5.23,0.76
Oc1ccc(-c2nc(-c3ccc(F)cc3)c(-c3ccncc3)[nH]2)cc1,1.39,0.58,0.58,0.18,2.36,0.98,-0.06,0.38,0.01,0.5,1.5,0.98,2.02,0.47,-0.26,0.63,1.96,1.58,0.99,1.05
Cc1cc(C(=O)NOCCO)c(Nc2ccc(I)cc2F)n(C)c1=O,0.56,0.29,0.4,0.2,0.16,0.85,-0.46,0.25,-0.04,-0.21,1.03,0.4,0.64,0.19,-0.42,0.23,0.73,0.29,-0.53,0.08
C=CC(=O)N1CC[C@@H](Oc2nc(Nc3ccc(N4CCC(N5CCN(C)CC5)CC4)cc3)c(C(N)=O)nc2CC)C1 [Naquotinib(ASP8273)],5.21,1.59,4.44,-0.4,4.17,2.68,1.51,3.38,-0.03,2.34,0.96,9.41,0.02,0.22,1.05,5.67,-0.78,4.36,8.5,0.57
COc1cc2c3cc1Oc1c(OC)c(OC)cc4c1[C@@H](Cc1ccc(O)c(c1)Oc1ccc(cc1)C[C@@H]3N(C)CC2)N(C)CC4 [Berbamine (dihydrochloride)],-0.04,0.3,0.03,-0.62,-0.18,0.36,-0.05,0.32,-0.01,0.22,1.3,-0.73,1.22,-0.06,0.28,0.03,-0.23,1.1,0.03,-0.21
CNC(=O)c1ccccc1Nc1cc(Nc2ccc(N3CCOCC3)cc2OC)ncc1C(F)(F)F,0.48,1.23,0.53,1.17,1.05,1.09,0.34,0.58,0.74,5.73,2.14,0.41,1.89,0.52,3.13,10.3,0.91,3.96,9.46,2.18
O=c1c(O)c(-c2ccc(O)c(O)c2)oc2cc(O)cc(O)c12 [Quercetin],3.05,7.25,1.68,1.97,3.55,3.4,6.51,2.95,1.5,6.25,2.71,8.09,0.35,10.7,5.98,2.14,2.05,2.33,3.39,1.77
Cc1ccc(Nc2cc(N[C@@H]3CCCC[C@@H]3N)nnc2C(N)=O)nc1C,1.14,1.56,0.34,0.15,4.3,1.71,0.06,0.5,0.36,4.19,2.34,1.23,1.25,0.77,0.39,2.01,0.12,2.54,5.04,1.48
O=C(Nc1cc(C(F)(F)F)cc(C(F)(F)F)c1)c1cc(Cl)ccc1O,1.21,2.23,0.29,1.37,1.05,1.13,3.34,1.1,0.99,1.75,1.44,1.34,2.1,1.28,0.01,0.57,2.75,1.42,0.39,2.43
N#Cc1c(O)c2c(-c3ccc(-c4ccccc4O)cc3)csc2[nH]c1=O,0.93,1.74,0.92,1.23,0.8,1.72,0.7,0.95,0.44,0.93,3.04,1.32,1.46,0.82,0.95,0.52,1.91,1.2,0.5,1.96
O=S(=O)(NCCNC/C=C/c1ccc(Br)cc1)c1cccc2cnccc12,0.28,0.92,3.17,0.66,0.58,1.16,0.27,1.8,0.23,0.48,1.34,0.45,0.98,0.58,-0.25,0.05,1.39,0.72,0.95,0.98
CC(C)(C)c1cnc(CSc2cnc(NC(=O)C3CCNCC3)s2)o1,1.11,10.9,3.68,0.5,5.74,0.34,0.92,6.3,0.67,0.49,0.61,1.41,1.28,0.71,-0.45,0.26,0.43,0.72,0.42,-0.01
Cc1ccc(NC(=O)c2cccc(N(C)C)c2)cc1NC(=O)c1ccc(O)cc1,0.45,0.15,0.12,0.36,0.44,0.92,-0.01,0.9,0.37,0.36,2.98,1.17,1.43,0.32,-0.19,0.28,1.54,1.03,0.45,0.95
COc1cc(N2CCC(N3CCN(C)CC3)CC2)ccc1Nc1ncnc(Nc2ccccc2S(=O)(=O)C(C)C)n1,0.27,1.86,0.08,-0.11,0.33,0.28,0.25,0.94,0.37,0.61,1.39,0.48,0.92,0.72,0.5,0.84,0.26,1.76,3.1,0.11
